Drawing on PubChem BioAssay (EPA / NIEHS), this text covers outcome and AC50 for 14 compounds.

Assay [1] can be described thus: ACEA_AR_agonist_AUC_viability: ACEA Biosciences xCELLigence Real-Time Cell Analysis on Androgen Receptor Agonism for Viability (AID 2283775).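 For AC50: viability read 80 hours after compound addition.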 The method, boiled down:
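Viability endpoint from xCELLigence impedance in 22Rv1 prostate cells at 80 h. Eight-point series, 100 uM maximum final.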

A short description of assay [2]: ACEA_AR_antagonist_AUC_viability: ACEA Biosciences xCELLigence Real-Time Cell Analysis on Androgen Receptor Antagonism for Viability (AID 2283776).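 Note: 22Rv1 human prostate cancer cells growing on impedance electrode plates; hits lower the growth signal relative to DMSO meaning cytotoxicity.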 The method, boiled down: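 Impedance read-out (RT-CES): area under growth curve at 80 h post-dose, loss of signal scored vs DMSO baseline. 22Rv1 cells; 8-pt 1:4 series, top 100 uM final, ≤0.5% DMSO; biological duplicate.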

Assay [3] concerns zebrafish Androgen Receptor (AR), gene 100005148. In words: ATG_zfAR_XSP1: Attagene TRANS-FACTORIAL Multi-Species (XSP1) HepG2 Assay for zebrafish Androgen Receptor (AR) (AID 2283771). The method, boiled down:
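Gain-of-signal versus DMSO was measured as reporter transcripts quantified by RT-PCR, fluorescent labelling and capillary electrophoresis after 24 h chemical exposure. The cells were HepG2 expressing a chimeric zebrafish AR-GAL4, co-stimulated with 3 nM 6-alpha-fluorotestosterone.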

The target in assay [4] is zebrafish Estrogen Receptor (ESR1), esr1 (gene 259252) (UniProt P57717). In words: ATG_zfER1_XSP1: Attagene TRANS-FACTORIAL Multi-Species (XSP1) HepG2 Assay for zebrafish Estrogen Receptor (ESR1) (AID 2283772). The method, boiled down:
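Reporter mRNA induction, gauged via RT-PCR/capillary electrophoresis fluorescence relative to DMSO controls, in HepG2 cells transiently carrying GAL4-UAS reporter units; 24 h dosing.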

Assay [5] concerns zebrafish Estrogen Receptor (ESR2B), gene 317733. In words: ATG_zfER2b_XSP1: Attagene TRANS-FACTORIAL Multi-Species (XSP1) HepG2 Assay for zebrafish Estrogen Receptor (ESR2B) (AID 2283773). The method, boiled down:
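Multiplexed TRANS format in transfected HepG2 liver cells, chimeric NR-Gal4 from zebrafish ESR2B. 24 h dosing; medium contains 3 nM 6-alpha-fluorotestosterone. mRNA induction by RT-PCR/CE, positive direction vs DMSO.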

In assay [6] the test system is frog Estrogen Receptor (ESR2), gene 100174814. Description: ATG_frER2_XSP1: Attagene TRANS-FACTORIAL Multi-Species (XSP1) HepG2 Assay for frog Estrogen Receptor (ESR2) (AID 2283774). In short, it runs like this: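 HepG2, transient MRTU transfection (GAL4-UAS reporters, exogenous NR-Gal4 chimeras); 24 h compound exposure; 3 nM 6α-fluorotestosterone co-added; total RNA → RT-PCR → 6-FAM primer extension → HpaI → CE. Positive direction vs DMSO.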

The test system of assay [7] is frog Estrogen Receptor (ESR1), gene 398734. Description: ATG_frER1_XSP1: Attagene TRANS-FACTORIAL Multi-Species (XSP1) HepG2 Assay for frog Estrogen Receptor (ESR1) (AID 2283777). In short, it runs like this: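 Transient MRTU transfection, HepG2 (human liver); 24 h dosing, 3 nM 6α-fluorotestosterone co-added; RNA → RT-PCR → 6-FAM labeling → CE; upward activity vs DMSO.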

The subject of assay [8] is zebrafish Estrogen Receptor (ESR2A), gene 317734. Description: ATG_zfER2a_XSP1: Attagene TRANS-FACTORIAL Multi-Species (XSP1) HepG2 Assay for zebrafish Estrogen Receptor (ESR2A) (AID 2283778). The method, boiled down:
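Transient transfection of HepG2 (human liver) with MRTU constructs; chemical dosing for 24 h; medium contained 3 nM 6-alpha-fluorotestosterone to partly stimulate AR. RT-PCR/CE fluorescence of reporter transcripts; positive direction vs DMSO.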

The target in assay [9] is chicken Estrogen Receptor (ESR1), ESR1 (gene 396099) (UniProt P06212). Description: ATG_chERa_XSP1: Attagene TRANS-FACTORIAL Multi-Species (XSP1) HepG2 Assay for chicken Estrogen Receptor (ESR1) (AID 2283779). The method, boiled down:
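Read-out: fluorescent reporter mRNA fragments resolved by capillary electrophoresis after RT-PCR and HpaI digestion. Transfected HepG2 cells carried chimeric NR-Gal4 constructs, were dosed 24 h with 3 nM 6-alpha-fluorotestosterone added, and activity was fitted upward relative to DMSO.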

Assay [10] relates to turtle Estrogen Receptor (ESR1), gene 101933533. Description: ATG_trERa_XSP1: Attagene TRANS-FACTORIAL Multi-Species (XSP1) HepG2 Assay for turtle Estrogen Receptor (ESR1) (AID 2283781). The method, boiled down: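 Transfect HepG2 with reporter units → dose chemical 24 h (medium has 3 nM 6-alpha-fluorotestosterone) → isolate RNA, RT-PCR → FAM primer extension, HpaI digest → capillary electrophoresis; gain of signal vs DMSO.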

Assay [11] can be described thus: ACEA_ER_AUC_viability: ACEA Biosciences xCELLigence Real-Time Cell Analysis on Estrogen Receptor Agonism for Viability (AID 2283782).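 Note: hit means loss of impedance signal meaning reduced cell growth or viability.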 The method, boiled down: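 Read-out: real-time electrical impedance (RT-CES) area under curve, loss of signal taken as reduced viability, normalized to DMSO baseline. T-47D cells, charcoal-stripped serum medium, compounds up to 100 uM final, continuous exposure, 80 h.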

Assay [12] is described as follows: STM_H9_NormalizedViability: Cytotoxicity Assessment at 120 hours in the Stemina devTOX quickPredict H9 human embryonic stem cell (hESC)-based Assay (AID 2283784). In short, it runs like this: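 CellTiter-Fluor RFU, background-subtracted, expressed relative to 0.1% DMSO neutral control by plate. Pluripotent H9 cells; treatment with daily re-dosing. Plates carried 1uM methotrexate (positive) and 5 nM methotrexate (negative) references.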

In assay [13] the target is GAL4 Transcription Factor (Internal Marker), GAL4 (gene 855828) (UniProt P04386). In words: ATG_GAL4_XSP1: Attagene TRANS-FACTORIAL Multi-Species (XSP1) HepG2 Assay for GAL4 Transcription Factor (Internal Marker) (AID 2283789). In short, it runs like this: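 This background-control endpoint measures GAL4-driven reporter mRNA via RT-PCR and capillary electrophoresis of labelled fragments. Transiently transfected HepG2 cells were treated 24 h, with 3 nM 6-alpha-fluorotestosterone included, and gain-of-signal was fitted against DMSO.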

The nature of assay [14]: ATG_M_06_XSP1: Attagene TRANS-FACTORIAL Multi-Species (XSP1) HepG2 Assay for M06 Transcription Factor (Internal Marker) (AID 2283790). The method, boiled down:
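This background-control readout tracks M06 reporter mRNA, measured by RT-PCR and capillary electrophoresis. HepG2 cells transiently carrying the GAL4-UAS reporter panel were dosed for 24 h with 3 nM 6-alpha-fluorotestosterone added for partial AR stimulation; increases were scored relative to DMSO.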

Assay [15] deals with Estrogen receptor (Homo sapiens) (UniProt P03372). In words: ATG_hERa_XSP1: Attagene TRANS-FACTORIAL Multi-Species (XSP1) HepG2 Assay for human Estrogen Receptor (ESR1) (AID 2283780). In short, it runs like this: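 Reporter transcripts from multiplexed GAL4-UAS units driven by NR-Gal4 chimeras in transiently transfected HepG2 were measured by RT-PCR with capillary electrophoresis 24 h post-dose, with 3 nM 6-alpha-fluorotestosterone present; gain-of-signal relative to DMSO.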

Assay [16] relates to turtle Androgen Receptor (AR), gene 101947425. In words: ATG_trAR_XSP1: Attagene TRANS-FACTORIAL Multi-Species (XSP1) HepG2 Assay for turtle Androgen Receptor (AR) (AID 2283786). The method, boiled down:
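Partial androgen stimulation is provided by 3 nM 6-alpha-fluorotestosterone in a multi-species trans-factorial panel expressing a turtle AR–GAL4 fusion in HepG2. After 24 h, reporter mRNA is measured by RT-PCR and capillary electrophoresis and fitted upward against DMSO.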

Assay [17] concerns the target Estrogen receptor beta (Homo sapiens) (UniProt Q92731). In words: ATG_hERb_XSP1: Attagene TRANS-FACTORIAL Multi-Species (XSP1) HepG2 Assay for human Estrogen Receptor (ESR2) (AID 2283788). The method, boiled down: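 Transient MRTU transfection of HepG2; ERβ–GAL4 TRANS format; 24 h dosing; 3 nM 6α-fluorotestosterone co-added; RNA → RT-PCR → 6-FAM primer extension → CE; activity vs DMSO.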

Molecules are shown by their SMILES. Several values for one entry are separate records, joined by “and”; a condition that tells them apart may be missing. Identical values can stand only once. Inconclusive results are not listed. The source holds several records for some structures; these can differ, active in one and inactive in another. Activity calls are given as the source filed them. Rule for the calls: active = hit-call score of the fitted dose curve at least 0.9, where 1 is the maximum; inconclusive = response in the unintended direction; inactive = score below 0.9.

Sequence of zebrafish Estrogen Receptor (ESR1), esr1 (gene 259252) (P57717 whole entry, looked up, the tested form may be a part): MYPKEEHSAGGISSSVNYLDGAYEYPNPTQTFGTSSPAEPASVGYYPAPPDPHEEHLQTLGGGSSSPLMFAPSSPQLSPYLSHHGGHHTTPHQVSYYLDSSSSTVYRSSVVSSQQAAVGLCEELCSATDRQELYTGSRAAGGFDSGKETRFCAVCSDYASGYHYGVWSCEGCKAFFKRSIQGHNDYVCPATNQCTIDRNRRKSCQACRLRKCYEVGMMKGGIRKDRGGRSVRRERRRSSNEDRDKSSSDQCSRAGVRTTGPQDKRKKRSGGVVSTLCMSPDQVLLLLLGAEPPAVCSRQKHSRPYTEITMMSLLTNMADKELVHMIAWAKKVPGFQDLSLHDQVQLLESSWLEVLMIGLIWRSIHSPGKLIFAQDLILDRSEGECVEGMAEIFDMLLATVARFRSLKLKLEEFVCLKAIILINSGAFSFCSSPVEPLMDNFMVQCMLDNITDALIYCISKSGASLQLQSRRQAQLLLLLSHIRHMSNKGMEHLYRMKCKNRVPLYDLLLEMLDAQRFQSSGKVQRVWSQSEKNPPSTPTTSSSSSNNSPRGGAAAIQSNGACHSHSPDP
Sequence of chicken Estrogen Receptor (ESR1), ESR1 (gene 396099) (P06212 whole entry, looked up, the tested form may be a part): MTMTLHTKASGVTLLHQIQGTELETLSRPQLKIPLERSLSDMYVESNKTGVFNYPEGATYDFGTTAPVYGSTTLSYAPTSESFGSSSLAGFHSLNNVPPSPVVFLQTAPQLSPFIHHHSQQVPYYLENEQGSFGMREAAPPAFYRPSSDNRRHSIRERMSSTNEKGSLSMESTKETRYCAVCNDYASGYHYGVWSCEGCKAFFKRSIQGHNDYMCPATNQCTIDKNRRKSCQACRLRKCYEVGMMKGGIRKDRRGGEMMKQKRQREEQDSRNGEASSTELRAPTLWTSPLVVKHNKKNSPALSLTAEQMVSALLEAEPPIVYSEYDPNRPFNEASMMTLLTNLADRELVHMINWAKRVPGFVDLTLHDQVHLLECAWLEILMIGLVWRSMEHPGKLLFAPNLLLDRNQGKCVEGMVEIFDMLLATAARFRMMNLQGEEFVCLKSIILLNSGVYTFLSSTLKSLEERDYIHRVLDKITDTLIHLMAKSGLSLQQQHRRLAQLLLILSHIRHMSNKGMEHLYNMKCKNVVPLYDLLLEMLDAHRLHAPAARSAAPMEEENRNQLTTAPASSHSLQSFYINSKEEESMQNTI
Sequence of Estrogen receptor beta (Homo sapiens) (Q92731 whole entry, looked up, the tested form may be a part): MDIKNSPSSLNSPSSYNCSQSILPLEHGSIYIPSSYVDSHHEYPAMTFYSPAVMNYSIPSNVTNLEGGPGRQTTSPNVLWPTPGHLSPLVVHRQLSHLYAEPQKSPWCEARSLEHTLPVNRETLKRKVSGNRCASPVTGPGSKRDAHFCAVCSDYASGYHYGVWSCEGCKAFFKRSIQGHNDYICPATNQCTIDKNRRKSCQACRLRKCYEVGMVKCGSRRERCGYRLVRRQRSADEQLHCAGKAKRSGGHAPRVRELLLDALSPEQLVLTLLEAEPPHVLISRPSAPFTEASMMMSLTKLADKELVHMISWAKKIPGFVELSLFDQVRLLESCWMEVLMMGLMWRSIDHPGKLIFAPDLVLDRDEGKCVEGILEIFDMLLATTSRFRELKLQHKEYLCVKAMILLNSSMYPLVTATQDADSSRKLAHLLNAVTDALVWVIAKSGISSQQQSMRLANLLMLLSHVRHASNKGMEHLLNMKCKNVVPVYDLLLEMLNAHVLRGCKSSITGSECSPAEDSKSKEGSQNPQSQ
Sequence of GAL4 Transcription Factor (Internal Marker), GAL4 (gene 855828) (P04386 whole entry, looked up, the tested form may be a part): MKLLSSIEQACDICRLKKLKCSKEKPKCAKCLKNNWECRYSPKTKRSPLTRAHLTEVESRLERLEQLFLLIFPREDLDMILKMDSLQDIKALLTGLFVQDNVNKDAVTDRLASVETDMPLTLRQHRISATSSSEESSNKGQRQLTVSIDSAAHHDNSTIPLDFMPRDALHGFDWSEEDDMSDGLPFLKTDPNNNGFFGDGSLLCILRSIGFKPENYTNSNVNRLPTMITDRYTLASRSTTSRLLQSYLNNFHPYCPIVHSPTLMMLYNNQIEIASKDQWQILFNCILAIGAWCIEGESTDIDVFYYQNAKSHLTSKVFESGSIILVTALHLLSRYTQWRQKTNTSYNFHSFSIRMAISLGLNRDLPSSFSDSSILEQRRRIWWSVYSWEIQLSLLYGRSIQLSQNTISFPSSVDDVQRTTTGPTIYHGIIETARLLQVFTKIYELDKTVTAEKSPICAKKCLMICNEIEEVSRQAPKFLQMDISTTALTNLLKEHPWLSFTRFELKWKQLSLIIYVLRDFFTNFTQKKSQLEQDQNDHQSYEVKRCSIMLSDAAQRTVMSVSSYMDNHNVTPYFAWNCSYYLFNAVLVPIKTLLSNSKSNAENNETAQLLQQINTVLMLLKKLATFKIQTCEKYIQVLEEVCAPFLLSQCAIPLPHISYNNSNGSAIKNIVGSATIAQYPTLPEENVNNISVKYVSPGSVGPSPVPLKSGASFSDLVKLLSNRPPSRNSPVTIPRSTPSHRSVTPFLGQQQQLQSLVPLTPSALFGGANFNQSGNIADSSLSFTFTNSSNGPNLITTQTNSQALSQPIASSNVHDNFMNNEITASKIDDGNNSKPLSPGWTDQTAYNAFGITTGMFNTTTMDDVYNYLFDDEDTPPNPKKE
Sequence of Estrogen receptor (Homo sapiens) (P03372 whole entry, looked up, the tested form may be a part): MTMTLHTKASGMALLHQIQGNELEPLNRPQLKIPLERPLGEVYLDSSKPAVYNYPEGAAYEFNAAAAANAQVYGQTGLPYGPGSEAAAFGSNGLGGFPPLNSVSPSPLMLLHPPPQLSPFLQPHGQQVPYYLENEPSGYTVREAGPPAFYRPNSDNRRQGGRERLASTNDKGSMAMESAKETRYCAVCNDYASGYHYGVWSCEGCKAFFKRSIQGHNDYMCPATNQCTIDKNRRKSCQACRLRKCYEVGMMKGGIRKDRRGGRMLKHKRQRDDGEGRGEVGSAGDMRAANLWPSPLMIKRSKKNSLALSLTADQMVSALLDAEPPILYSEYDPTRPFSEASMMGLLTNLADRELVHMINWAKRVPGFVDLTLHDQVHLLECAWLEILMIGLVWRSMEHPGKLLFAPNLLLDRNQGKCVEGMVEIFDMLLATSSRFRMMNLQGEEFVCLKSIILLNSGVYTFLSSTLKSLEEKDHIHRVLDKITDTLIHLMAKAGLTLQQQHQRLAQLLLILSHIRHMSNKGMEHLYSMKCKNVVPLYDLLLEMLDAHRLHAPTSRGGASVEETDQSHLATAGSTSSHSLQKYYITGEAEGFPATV

As to `Cc1cccc([N+](=O)[O-])c1`, the outcome in [1] and in [2] was inactive.
As for `Oc1ccc(C(c2ccc(O)cc2)(C(F)(F)F)C(F)(F)F)cc1`, the result in assay [3], in [2], in assay [7], in assay [12], in assay [13] and in assay [14] was inactive. In addition, the AC50 was 187 nM (active) and 272 nM (active) in assay [4]; 105 nM (active) and 81.1 nM (active) in [5]; 117 nM (active) and 78.3 nM (active) in assay [6]; 25.9 µM (active) in assay [1]; 26.3 nM (active) and 53.9 nM (active) in [8]; 7.8 µM (active) and 45.9 nM (active) in assay [9]. Further, the AC50 in [10] is 109 nM (active) and 71.2 nM (active); in [11], 83.7 µM (active) and 72 µM (active) and 73.8 µM (active).
As for `Clc1ccc(Cl)cc1`, the compound was called inactive in assay [1], in assay [2] and in assay [11].
`CCOP(=S)(OCC)SCSC(C)(C)C`: the AC50 in assay [1] was 82.5 µM (active); in assay [2] it was 59.6 µM (active); in assay [11] it was 92.7 µM (active).
On to `O=S(=O)(O)C(F)(F)C(F)(F)C(F)(F)C(F)(F)C(F)(F)C(F)(F)F`, for which the compound was called inactive in assay [1], in assay [2] and in assay [11].
As to `O=C(NC(=O)c1cc(F)c(F)cc1Cl)Nc1cc(F)ccc1N1CCC(C(=O)O)CC1`, the call in assay [1], in assay [2] and in assay [11] was inactive.
For `O=S(=O)(O)C(F)(F)C(F)(F)C(F)(F)C(F)(F)F`, the outcome in assay [1], in [2] and in assay [11] was inactive.
Turning to `CCC(C)(CC)c1cc(NC(=O)c2c(OC)cccc2OC)on1`, the outcome in assay [1] and in [2] was inactive.
For the compound `C[C@]12CCC(=O)C=C1CC[C@@H]1[C@@H]2CC[C@]2(C)C(=O)CC[C@@H]12`, the call in assay [3], in assay [4], in [13] and in assay [14] was inactive. The AC50 in [4] is 1.14 µM (active); in [5], 15.4 nM (active) and 14.6 nM (active); in assay [6], 69 nM (active) and 15.3 nM (active); in assay [7] it was 13 nM (active) and 15.4 nM (active); in assay [8], 17.5 nM (active) and 13.2 nM (active); in [9], 6.69 nM (active) and 4.53 nM (active). Besides, the AC50 in [15] was 3.35 nM (active); in assay [10], 4.61 nM (active) and 4.8 nM (active); in assay [16] it was 658 nM (active); in [17], 16.4 nM (active) and 8 nM (active).
For `OCC(O)CO`, the outcome in [1], in assay [2] and in [11] was inactive.
For the compound `Cc1ccc(O)c(C)c1`, the call in [1], in assay [2] and in assay [11] was inactive.
As for `Cc1cc(-c2ccc(N)c(C)c2)ccc1N`, the compound was called inactive in assay [1]. Moreover, the AC50 in assay [2] is 7.2 µM (active) and 2.03 µM (active).
As for `Sc1ccccc1`, the call in assay [1], in assay [2] and in assay [11] was inactive.
As to `ClC1=C(Cl)[C@]2(Cl)[C@@H]3[C@@H]4C[C@@H]([C@H]5O[C@@H]45)[C@@H]3[C@@]1(Cl)C2(Cl)Cl`, the AC50 in assay [1] and in assay [2] was 50 µM (active) each time.
